What all share (assay): NCI-60 one-dose screen, 48 h (100 = growth as untreated, 0 = no growth, -100 = all killed)
For assay [1], the system named is HCT-15 colon. To be noted: 10 µM unless noted.
For assay [2], the system named is HT29 colon. As to conditions: 10 µM unless noted.
For assay [3], the system named is SNB-75 CNS. As to conditions: 10 µM unless noted.
Assay [4] has as its system SNB-19 CNS. As to conditions: 10 µM unless noted.
In assay [5] the test system is PC-3 prostate. As to conditions: 10 µM unless noted.
In assay [6] the test system is SK-MEL-5 melanoma. As to conditions: 10 µM unless noted.
For assay [7], the system named is UACC-62 melanoma. As to conditions: 10 µM unless noted.
For assay [8], the system named is LOX IMVI melanoma. As to conditions: 10 µM.
In assay [9] the test system is SK-MEL-28 melanoma. As to conditions: 10 µM unless noted.
Assay [10] deals with U251 CNS. To be noted: 10 µM unless noted.

The panel holds about 83,000 compounds, 20% with a hit somewhere; the sample as a whole holds those more often.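 Assay: single dose, 48 h. Readout: percent growth (0 = no net growth; negative = cell death). Active: <10.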 Unmarked numbers belong to inactive results. Active and inactive are the calls of the source.

Turning to `CCc1oc2ccccc2c1C(=O)c1cc(Br)c(O)c(Br)c1`, the growth in [1] was 62.5%; in assay [2], 89.3%; in assay [3], 53.7%; in assay [4] it was 78.4%; in [5], 65.5%; in assay [6], 46.1%. Moreover, the growth was 38.9% in [7], 62.3% in assay [8] and 63.9% in assay [9].

Turning to `C/C(=N/NC(N)=S)c1ccc(C)cc1`, the growth is 79.9% in [1]; 55.8% in assay [2]; 92.9% in [3]; 104% in [4]; 84.9% in assay [10]; 90.6% in assay [5]. Further, the growth in assay [7] is 103%; in assay [8], 108%; in assay [9], 111%.

On to `CN(C)c1ccc(/C=C/c2nccc3ccccc23)cc1`, for which the growth was 66.4% in assay [1]; 98.6% in assay [2]; 98.8% in assay [3]; 79.4% in assay [4]; 83.4% in assay [5]; 86.7% in assay [6]. Besides, the growth is 60.9% in assay [7], 87.8% in [8] and 89.4% in assay [9].

Take `CCC1CCCCN1C(=S)N/N=C(\C)c1ccccn1` (stereo not drawn): the growth in assay [1] was 27.3%; in assay [2], -19.5% (active); in [3] it was 16.1%; in assay [4], 16.2%; in assay [10], 6.56% (active); in assay [6] it was -61.5% (active). In addition, the growth in assay [7] is -39.8% (active); in [8] it was 6.45% (active); in [9] it was 28%.

Regarding `CCN(CC)CCNC(Cc1ccccc1)c1ccc(OCc2ccccc2)cc1` (stereo not drawn), the growth in assay [1] was 30.4%; in assay [2], 15.4%; in assay [3], 71.4%; in assay [4] it was 89.3%; in [5], 56.8%; in assay [6], 72.8%. For the same compound, the growth was -50.8% (active) in assay [7], 58.6% in [8] and 62.5% in assay [9].

Consider `CCCCCCCCCCCCCCCc1ccc(C(=O)C[n+]2ccccc2)cc1`, for which the growth in assay [1] is -48.6% (active); in assay [2] it was -39.3% (active); in [3] it was -55% (active); in assay [4], -84.1% (active); in assay [10], -42.2% (active); in [5], -90.7% (active). Besides, the growth in assay [7] was -27.6% (active); in assay [8], -55.9% (active); in assay [9] it was -14.5% (active).

With `CC1(O)CCCCCC1`, the growth in assay [1] is 102%; in assay [2] it was 110%; in [3] it was 86.3%; in [4] it was 97.6%; in [10], 101%; in assay [5] it was 103%. In addition, the growth in assay [7] was 100%; in assay [8], 94.2%; in [9], 106%.

For the compound `Cn1c(-c2ccccc2)c(/C=C/C2=[N+](C)c3ccccc3C2(C)C)c2ccccc21`, the growth in [1] was 38.9%; in assay [2], 0.701% (active); in assay [3], 20.6%; in assay [4] it was 18.5%; in assay [10], 8.73% (active); in assay [5] it was 8.69% (active). Also, the growth in assay [7] is -3.73% (active); in assay [8], 14.8%; in assay [9], 22.5%.

On to `Cc1ccc2c(c1)sc(-c1ccc(N(C)C)cc1)[n+]2C`, for which the growth in [1] is 68.7%; in assay [2], 4.16% (active); in assay [3], 14.2%; in assay [4], 16.1%; in [10], -2.09% (active); in [6], -76.6% (active). Besides, the figures for the growth in assay [7], in assay [8] and in assay [9] were 8.89% (active), 1.78% (active) and 30.8%, respectively.

With `Cc1cc(C(=O)c2ccc(Cl)cc2)ccc1O`, the growth was 112% in assay [1]; 99.1% in [2]; 96% in assay [3]; 116% in assay [4]; 101% in [10]; 95.3% in assay [6]. Further, the growth in [7] is 89.8%; in [8] it was 99.3%; in assay [9] it was 105%.

For `O=[N+]([O-])c1ccc(N2CCN(Cc3ccccc3)CC2)c2c1no[n+]2[O-]`, the growth in assay [1] is -52.8% (active); in assay [2] it was -70.4% (active); in [3] it was 68.4%; in assay [4], 37.3%; in assay [10] it was -47.8% (active); in assay [5] it was -31.4% (active). The growth in [7] is 4.15% (active); in assay [8], -36.3% (active); in assay [9] it was 77%.

As for `CC(C)c1ccc(Nc2n[nH]c(=S)s2)cc1`, the growth in assay [1] was 99.8%; in assay [2], 76.1%; in [3] it was 92.3%; in [4], 99.1%; in assay [5], 93.6%; in [6] it was 101%. Further, the growth is 99% in assay [7], 101% in assay [8] and 112% in [9].

In the case of `CCCOC(=O)c1nc(N(CC2CCCCC2)C(=O)NC)sc1/N=C/c1ccccc1`, the growth in [1] is -70.3% (active); in assay [2] it was -37.7% (active); in assay [3] it was -11.1% (active); in [4] it was 24.5%; in [10], 5.96% (active); in assay [5] it was 25.3%. For the same compound, the values for the growth in [7] and in assay [9] were 4.74% (active) and 35%, respectively.

With `CCCCCCCCCCCC[n+]1ccccc1` (tested in a mixture with another compound), the growth in assay [1] is 38.5%; in [2], -30.1% (active); in assay [3], -45.9% (active); in assay [4], -10.2% (active); in assay [10], -24.1% (active); in assay [5], -61.8% (active). The growth in assay [7] was -62.3% (active); in [8], -58.3% (active); in assay [9] it was -19.1% (active).

In the case of `COc1ccc2nc3cc([N+](=O)[O-])ccc3c(NNc3ccccc3)c2c1`, the growth was 69.4% in assay [1]; 94% in assay [2]; 23.5% in assay [3]; 73% in assay [4]; 29.1% in assay [10]; 88.5% in assay [6]. Also, the values for the growth in assay [7], in assay [8] and in assay [9] were 74.6%, 84.2% and 97.1%, respectively.

On to `Nc1nc(N)c2cc(Sc3cccc(C(F)(F)F)c3)ccc2n1`, for which the growth was 24.3% in [1]; 14.5% in [2]; 42.7% in assay [3]; 34.6% in assay [4]; 19.2% in assay [10]; 28.3% in [5]. Besides, the growth in [7] was 30.3%; in assay [8], 17.4%; in [9] it was 58.4%.

The values above are taken from PubChem BioAssay (NCI).
